{"source": "PubChem BioAssay (NCI)", "test_in_all_cases": "NCI-60 one-dose screen, 48 h (100 = growth as untreated, 0 = no growth, -100 = all killed)", "settings_in_all_cases": "10 µM unless noted", "key": {"HCT-15 colon": {"system": "HCT-15 colon"}, "SNB-75 CNS": {"system": "SNB-75 CNS"}, "SNB-19 CNS": {"system": "SNB-19 CNS"}, "PC-3 prostate": {"system": "PC-3 prostate"}, "SK-MEL-5 melanoma": {"system": "SK-MEL-5 melanoma"}, "UACC-62 melanoma": {"system": "UACC-62 melanoma"}, "LOX IMVI melanoma": {"system": "LOX IMVI melanoma"}, "SK-MEL-28 melanoma": {"system": "SK-MEL-28 melanoma"}, "SK-MEL-2 melanoma": {"system": "SK-MEL-2 melanoma"}, "EKVX NSCLC": {"system": "EKVX NSCLC"}, "SN12C renal": {"system": "SN12C renal"}, "UO-31 renal": {"system": "UO-31 renal"}, "ACHN renal": {"system": "ACHN renal"}, "CAKI-1 renal": {"system": "CAKI-1 renal"}, "A498 renal": {"system": "A498 renal"}, "CCRF-CEM leukemia": {"system": "CCRF-CEM leukemia"}, "MOLT-4 leukemia": {"system": "MOLT-4 leukemia"}, "U251 CNS": {"system": "U251 CNS"}, "TK-10 renal": {"system": "TK-10 renal"}}, "note": "Several values for one entry are separate records, joined by “and”; a condition that tells them apart may be missing. Identical values can stand only once. About 83,000 compounds went through this panel and 20% of them were active in at least one assay; those are over-represented in the sample as a whole.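 Values shown are percent growth following 48 h exposure of cells in 96-well plates to a single concentration of compound; below 10 was considered active.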 Activity calls are given as the source filed them.", "data": [{"smiles": "O=C1OC(Oc2ccc(Br)cc2)(c2ccccc2)c2ccccc21", "note": "(centres undefined)", "values": [{"measurement": "growth", "setting": "HCT-15 colon", "value": "69.6% (inactive) and 58.6% (inactive)"}, {"measurement": "growth", "setting": "SNB-75 CNS", "value": "61.2% (inactive) and 77.1% (inactive)"}, {"measurement": "growth", "setting": "SNB-19 CNS", "value": "88.8% (inactive) and 102% (inactive)"}, {"measurement": "growth", "setting": "PC-3 prostate", "value": "80.7% (inactive) and 63.6% (inactive)"}, {"measurement": "growth", "setting": "SK-MEL-5 melanoma", "value": "97.3% (inactive)"}, {"measurement": "growth", "setting": "UACC-62 melanoma", "value": "73.8% (inactive) and 83.9% (inactive)"}, {"measurement": "growth", "setting": "LOX IMVI melanoma", "value": "77.5% (inactive) and 83.2% (inactive)"}, {"measurement": "growth", "setting": "SK-MEL-28 melanoma", "value": "101% (inactive) and 120% (inactive)"}, {"measurement": "growth", "setting": "SK-MEL-2 melanoma", "value": "74.2% (inactive) and 73.2% (inactive)"}, {"measurement": "growth", "setting": "EKVX NSCLC", "value": "96.4% (inactive) and 82.2% (inactive)"}, {"measurement": "growth", "setting": "SN12C renal", "value": "87.8% (inactive) and 98.2% (inactive)"}, {"measurement": "growth", "setting": "UO-31 renal", "value": "72.4% (inactive) and 89.3% (inactive)"}, {"measurement": "growth", "setting": "ACHN renal", "value": "83.6% (inactive) and 80.3% (inactive)"}, {"measurement": "growth", "setting": "CAKI-1 renal", "value": "17.9% (inactive) and 0.588% (active)"}, {"measurement": "growth", "setting": "A498 renal", "value": "80.1% (inactive) and 93.7% (inactive)"}, {"measurement": "growth", "setting": "CCRF-CEM leukemia", "value": "70.1% (inactive) and 46.1% (inactive)"}, {"measurement": "growth", "setting": "MOLT-4 leukemia", "value": "77.4% (inactive)"}]}, {"smiles": "COc1ccc2c(=O)c(-c3cc4c(cc3OC)OCO4)coc2c1", "values": [{"measurement": "growth", "setting": "UACC-62 melanoma", "value": "30.1% [100 µM] (inactive) and 25.3% [100 µM] (inactive)"}]}, {"smiles": "N#Cc1n[nH]n(-c2ccccc2)c1=O", "values": [{"measurement": "growth", "setting": "UACC-62 melanoma", "value": "91.7% [100 µM] (inactive) and 100% [100 µM] (inactive)"}]}, {"smiles": "Nc1nc(SC/C=C/CCl)c2[nH]cnc2n1", "values": [{"measurement": "growth", "setting": "HCT-15 colon", "value": "104% (inactive) and 94.2% (inactive)"}, {"measurement": "growth", "setting": "SNB-75 CNS", "value": "108% (inactive) and 101% (inactive)"}, {"measurement": "growth", "setting": "SNB-19 CNS", "value": "107% (inactive) and 102% (inactive)"}, {"measurement": "growth", "setting": "U251 CNS", "value": "99.1% (inactive) and 98.1% (inactive)"}, {"measurement": "growth", "setting": "PC-3 prostate", "value": "99.6% (inactive) and 93.6% (inactive)"}, {"measurement": "growth", "setting": "SK-MEL-5 melanoma", "value": "103% (inactive) and 114% (inactive)"}, {"measurement": "growth", "setting": "LOX IMVI melanoma", "value": "103% (inactive)"}, {"measurement": "growth", "setting": "SK-MEL-28 melanoma", "value": "115% (inactive) and 112% (inactive)"}, {"measurement": "growth", "setting": "SK-MEL-2 melanoma", "value": "120% (inactive) and 95% (inactive)"}, {"measurement": "growth", "setting": "EKVX NSCLC", "value": "95% (inactive) and 98.7% (inactive)"}, {"measurement": "growth", "setting": "SN12C renal", "value": "108% (inactive) and 111% (inactive)"}, {"measurement": "growth", "setting": "UO-31 renal", "value": "87% (inactive) and 94.3% (inactive)"}, {"measurement": "growth", "setting": "TK-10 renal", "value": "109% (inactive) and 95% (inactive)"}, {"measurement": "growth", "setting": "ACHN renal", "value": "110% (inactive) and 101% (inactive)"}, {"measurement": "growth", "setting": "CAKI-1 renal", "value": "105% (inactive) and 112% (inactive)"}, {"measurement": "growth", "setting": "CCRF-CEM leukemia", "value": "96.6% (inactive)"}, {"measurement": "growth", "setting": "MOLT-4 leukemia", "value": "97.1% (inactive) and 76.3% (inactive)"}]}, {"smiles": "O=C(O)c1cc(C(=O)O)cc([N+](=O)[O-])c1", "values": [{"measurement": "growth", "setting": "HCT-15 colon", "value": "104% (inactive)"}, {"measurement": "growth", "setting": "SNB-19 CNS", "value": "106% (inactive)"}, {"measurement": "growth", "setting": "U251 CNS", "value": "100% (inactive)"}, {"measurement": "growth", "setting": "PC-3 prostate", "value": "96.4% (inactive)"}, {"measurement": "growth", "setting": "SK-MEL-5 melanoma", "value": "104% (inactive)"}, {"measurement": "growth", "setting": "UACC-62 melanoma", "value": "105% (inactive)"}, {"measurement": "growth", "setting": "LOX IMVI melanoma", "value": "97.4% (inactive)"}, {"measurement": "growth", "setting": "SK-MEL-28 melanoma", "value": "118% (inactive)"}, {"measurement": "growth", "setting": "SK-MEL-2 melanoma", "value": "102% (inactive)"}, {"measurement": "growth", "setting": "EKVX NSCLC", "value": "106% (inactive)"}, {"measurement": "growth", "setting": "SN12C renal", "value": "107% (inactive)"}, {"measurement": "growth", "setting": "UO-31 renal", "value": "91.3% (inactive)"}, {"measurement": "growth", "setting": "TK-10 renal", "value": "102% (inactive)"}, {"measurement": "growth", "setting": "ACHN renal", "value": "105% (inactive)"}, {"measurement": "growth", "setting": "CAKI-1 renal", "value": "96.2% (inactive)"}, {"measurement": "growth", "setting": "A498 renal", "value": "103% (inactive)"}, {"measurement": "growth", "setting": "CCRF-CEM leukemia", "value": "94.9% (inactive)"}, {"measurement": "growth", "setting": "MOLT-4 leukemia", "value": "98.4% (inactive)"}]}, {"smiles": "COc1cc2c(c3c1c(=O)c1ccccc1n3C)C=C([N+](=O)[O-])C(C)(C)O2", "values": [{"measurement": "growth", "setting": "UACC-62 melanoma", "value": "-21.5% [100 µM] (active) and -100% [100 µM] (active)"}]}, {"smiles": "O=C1NC(N/N=C\\c2ccccc2)=N/C1=C/c1ccccc1", "values": [{"measurement": "growth", "setting": "UACC-62 melanoma", "value": "-53.2% [100 µM] (active) and -100% [100 µM] (active)"}]}, {"smiles": "C[N+](C)(CCNC(=O)c1cccc2cc3ccccc3nc12)Cc1ccc([N+](=O)[O-])s1", "values": [{"measurement": "growth", "setting": "UACC-62 melanoma", "value": "63.1% [25 µM] (inactive) and 28.9% [25 µM] (inactive)"}]}, {"smiles": "COC(=O)C(Cc1nc2ccccc2[nH]c1=O)C(=O)C(=O)Nc1cc(C(F)(F)F)ccc1Cl", "note": "(centres undefined)", "values": [{"measurement": "growth", "setting": "UACC-62 melanoma", "value": "-87.8% [100 µM] (active) and -39.4% [100 µM] (active)"}]}, {"smiles": "CN1CCN(Cc2occc(=O)c2O)CCN(C)CCN(Cc2occc(=O)c2O)CC1", "values": [{"measurement": "growth", "setting": "HCT-15 colon", "value": "107% (inactive) and 36% (inactive)"}, {"measurement": "growth", "setting": "SNB-75 CNS", "value": "100% (inactive)"}, {"measurement": "growth", "setting": "SNB-19 CNS", "value": "98% (inactive) and 87.6% (inactive)"}, {"measurement": "growth", "setting": "PC-3 prostate", "value": "80.3% (inactive) and 35.6% (inactive)"}, {"measurement": "growth", "setting": "SK-MEL-5 melanoma", "value": "81.4% (inactive) and 47.8% (inactive)"}, {"measurement": "growth", "setting": "LOX IMVI melanoma", "value": "99.1% (inactive) and 43% (inactive)"}, {"measurement": "growth", "setting": "SK-MEL-28 melanoma", "value": "64.4% (inactive)"}, {"measurement": "growth", "setting": "SK-MEL-2 melanoma", "value": "105% (inactive) and 64.9% (inactive)"}, {"measurement": "growth", "setting": "EKVX NSCLC", "value": "104% (inactive) and 62.8% (inactive)"}, {"measurement": "growth", "setting": "SN12C renal", "value": "87.9% (inactive) and 82.7% (inactive)"}, {"measurement": "growth", "setting": "UO-31 renal", "value": "92.2% (inactive) and 66.6% (inactive)"}, {"measurement": "growth", "setting": "TK-10 renal", "value": "100% (inactive) and 65.2% (inactive)"}, {"measurement": "growth", "setting": "ACHN renal", "value": "106% (inactive) and 94% (inactive)"}, {"measurement": "growth", "setting": "CAKI-1 renal", "value": "99.7% (inactive) and 42.1% (inactive)"}, {"measurement": "growth", "setting": "A498 renal", "value": "95.8% (inactive) and 13% (inactive)"}, {"measurement": "growth", "setting": "MOLT-4 leukemia", "value": "97.2% (inactive) and 47.9% (inactive)"}]}]}
